# Test results from PubChem BioAssay AID720504 (National Center for Advancing Translational Sciences (NCATS), 2013).
# Screen size: about 360,000 compounds; about 10,000 (2.8%) were called active. Roughly 4% stayed inconclusive and do not appear here. The sample as a whole holds a higher share of actives than the screen did. A number with no mark means an inactive call. Calls follow the shape of the dose curve; as a rule, active = well fitted inhibition curve with a large enough effect; inconclusive = small, poorly fitted or top-dose-only effect; inactive = flat fitted curve, though single readings scatter.
# Target: Serine/threonine-protein kinase PLK1 (Homo sapiens) (UniProt P53350)
# Experiment: qHTS for Inhibitors of PLK1-PDB (polo-like kinase 1 - polo-box domain): Primary Screen; also: nearly all actives have a fitted effect of over 65% in size; as to max response, negative = inhibition: series mostly up to about 57 µM
# Details: Plk1 PBD binding of FITC phosphopeptide, fluorescence polarization
# % is scaled to controls: 0 for no effect and ±100 for the full control effect; potency is read from the fitted curve at half-maximal effect.
# Chain of Serine/threonine-protein kinase PLK1 (Homo sapiens) (P53350 whole entry, looked up, the tested form may be a part): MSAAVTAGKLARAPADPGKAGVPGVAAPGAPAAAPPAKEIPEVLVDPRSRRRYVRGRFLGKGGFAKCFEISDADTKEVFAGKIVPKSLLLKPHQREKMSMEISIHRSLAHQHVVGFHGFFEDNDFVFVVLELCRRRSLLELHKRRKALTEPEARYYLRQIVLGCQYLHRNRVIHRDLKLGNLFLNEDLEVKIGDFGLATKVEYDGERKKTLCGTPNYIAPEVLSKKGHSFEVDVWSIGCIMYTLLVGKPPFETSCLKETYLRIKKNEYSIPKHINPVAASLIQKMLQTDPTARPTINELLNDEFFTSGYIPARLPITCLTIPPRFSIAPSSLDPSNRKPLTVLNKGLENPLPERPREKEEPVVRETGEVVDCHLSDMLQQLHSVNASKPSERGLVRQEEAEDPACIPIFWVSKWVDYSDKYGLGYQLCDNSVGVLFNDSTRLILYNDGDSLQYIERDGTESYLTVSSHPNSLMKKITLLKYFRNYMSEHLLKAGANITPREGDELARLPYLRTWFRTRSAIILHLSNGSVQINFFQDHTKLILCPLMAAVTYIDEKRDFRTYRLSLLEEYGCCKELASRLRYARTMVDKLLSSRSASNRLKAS
Structure (SMILES),"max response, negative = inhibition [%]",Potency
CCOC(=O)N(C)c1c(CC)nc2c(OCc3ccccc3C(=O)OC)cccn12,-14.2,
COc1ccc(-c2csc(C(O)c3cccc(Cl)c3)n2)cn1 (centres undefined),-6.07,
CN1CCn2cnc(C(=O)NCC(=O)OC(C)(C)C)c2C1=O,-1.56,
O=C(Oc1ccc(C(=S)N2CCOCC2)cc1)c1ccc(F)cc1,,21.2 µM (active)
COc1cc(CCN=Cc2ccccc2O)c([N+](=O)[O-])cc1OC,-15.3,
CCOC(=O)[C@]12CCC=C1N(Cc1ccco1)C(=O)[C@H](CC(=O)N1CCSCC1)C2,-15.1,
COc1ccc(N2CCN(C(=O)c3cccs3)CC2)cc1,0.204,
COC(=O)Cc1ccc(OC2(C)CCN(Cc3ccc4c(c3)OCCO4)C2)cc1 (centres undefined),-7.87,
O=C(CSCc1ccc([N+](=O)[O-])cc1)NCCSCc1ccccc1,-1.81,
COCCNc1ncnc2c1ncn2[C@H]1CN(CCN2CCOCC2)C[C@@H](CO)O1,-5.67,
C#CC(CCN1CCCCC1)(OC)c1ccccc1 (centres undefined),-7.33,
CCn1c(SCC(=O)N/N=C/c2ccccc2OCC(=O)O)nnc1-c1ccc(C(C)(C)C)cc1,5.13,
COc1ccc(OC)c(CNC(=O)Cn2nc(C)c3c(C)n(-c4ccc(C)cc4)nc3c2=O)c1,,26.7 µM (active)
COc1cccc(NC(=O)C2(C)CCN2Cc2ccccc2Cl)c1 (centres undefined),4.24,
CCOC1=C2CN(S(=O)(=O)c3ccc(C)cc3)[C@H](c3cccs3)C[C@H]2[C@H]2C(=O)N(c3ccccc3)C(=O)[C@H]2C1,-0.0091,
COCC1CCCCN1C(=O)c1cc(COc2ccc(C)c(C)c2)on1 (centres undefined),3.28,
Cc1ccc(-n2c(SCC(=O)Nc3ccc4c(c3)OCO4)nnc2-c2ccoc2C)cc1,,23.8 µM (active)
Cc1ccc(S(=O)(=O)N2CC(=O)Nc3ccccc32)cc1C,-4.98,
C[C@H]1CN([C@@H](C)CO)C(=O)c2cc(-c3cccc(F)c3)cnc2O[C@@H]1CN(C)S(C)(=O)=O,-9.21,
COC(=O)[C@]12CCCCC=C1N(CCC1=CCCCC1)C(=O)[C@H](CC(=O)NCC1CCCCC1)C2,-2.73,
COc1cc(/C=N/O)cc(Br)c1OS(=O)(=O)c1ccc(C)cc1,4.61,
COC(=O)CCC(=O)N1CCCC(CO)(Cc2ccccc2)C1 (centres undefined),,21.2 µM (active)
CCOc1ccc(-n2c(N)c(C(=O)NCC3CCCO3)sc2=S)cc1 (centres undefined),,23.8 µM (active)
COC(=O)[C@]12CCCCC=C1N(CCC1=CCCCC1)C(=O)[C@H](CC(=O)N1CCSCC1)C2,-4.1,
CCCn1c(SCC(=O)c2ccc3c(c2)OCCO3)nnc1C(C)C,,2.99 µM (active)
COCCNC(=O)c1cc2c(Br)ccc(Br)c2nc1N,-4.02,
COc1c(C(=O)N2CCCC2)ccc2ccccc12,-0.934,

Structure (SMILES),"max response, negative = inhibition [%]",Potency
COc1cc(C(O)c2nc(-c3cnn(C)c3)cs2)ccc1F (centres undefined),-2.35,
Cc1c(C)c2cc3c4c(oc3c(C)c2oc1=O)CCCC4,-0.836,
CSCCC(NC(=O)COc1ccccc1)C(=O)N1CCN(c2cccc(C(F)(F)F)c2)CC1 (centres undefined),10.8,
COCOc1cccc(CN2CCC(C)(Oc3ccc(SC)cc3)C2)c1 (centres undefined),-0.463,
Cc1cc(C(=O)N/N=C/c2ccc(O)c([N+](=O)[O-])c2)c(C)n1-c1ccc(F)cc1,-24.1,
CCCNC(=O)C[C@@H]1CC[C@@H]2[C@H](COC[C@H](O)CN2C(=O)c2cc(Cl)cc(Cl)c2)O1,-0.764,
Cc1nc(C(F)(F)F)ccc1C(=O)N1CCC1(C)C(=O)NS(=O)(=O)c1ccccc1Cl (centres undefined),-15.4,
C[C@H](NC(=O)CC[C@H]1O[C@@H](n2ccc(=O)[nH]c2=O)[C@H](O)[C@@H]1O)c1cccc2ccccc12,-3.83,
COc1cccc(NC(=O)CN(C)C(=O)c2cc(Cl)nc3ccccc23)c1,-14.4,
O=S1(=O)CC(N2CCN(CCO)CC2)CN1Cc1cn(Cc2ccc(Cl)cc2)nn1 (centres undefined),-4.51,
COc1ccc(S(=O)(=O)N(C)C)cc1NC(=O)COC(=O)c1n[nH]c2ccccc12,-0.239,
COc1ccc(Cc2n[nH]c(=S)n2NC(=O)Nc2ccc(C)cc2)cc1,-9.65,
CCOC(=O)COc1nc(C)cc(C(F)(F)F)c1C#N,-6.94,
CCN(CC)S(=O)(=O)c1ccc(NC(=O)c2cccnc2Cl)c(NC(=O)c2cccnc2Cl)c1,,23.8 µM (active)
O=C(NCc1ccccc1)c1ccc(S(=O)(=O)Nc2cccc(C(F)(F)F)c2)cc1,-14.9,
CN(C)C(=O)N=NC(=O)N(C)C,,1.89 µM (active)
O=C1/C(=C\c2ccc([N+](=O)[O-])cc2)CS(=O)(=O)C/C1=C/c1ccc([N+](=O)[O-])cc1,,4.23 µM (active)
O=C(NCc1ccc(F)cc1)c1cc(C2CCCCN2C(=O)c2ccccn2)on1 (centres undefined),-4.01,
CCOc1ncccc1C(=O)Nc1ccc(S(=O)(=O)Nc2nc(C)cc(C)n2)cc1,0.589,
COCCNc1ncnc2c1ncn2[C@H]1CN(Cc2ccc(OC)cc2)C[C@@H](CO)O1,5.71,
CCOC(=O)Cc1csc(NC(=O)CSc2ccc(Br)cc2)n1,-1.13,
Cc1nc([N+](=O)[O-])nn1C12CC3CC(CC(Br)(C3)C1)C2,,4.74 µM (active)
COc1ccc(/C=C2/C(=O)OCc3cc(OC)c(OC)cc32)c(OC)c1,-13,
CCCCCC(O)(CCN1CCCCC1)c1ccccc1 (centres undefined),-0.139,
COc1ccccc1N1CC(C(=O)Nc2nnc(SCC(=O)NC(C)C)s2)CC1=O (centres undefined),-26.4,
COc1ccc(C(=O)NC(=O)CSc2nnc(-c3ccco3)n2-c2ccccc2)cc1,-12.5,
Cc1sc2ncn(CC(=O)NCCN(C)C)c(=O)c2c1S(=O)(=O)N1CCC(C)CC1,-12.5,
